Results as given in PubChem BioAssay (NCI).
Compounds without any hit were thinned out: in the full panel of roughly 83,000, 20% have a hit.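 Activity criterion: percent growth below 10, measured after cells in 96-well plates were exposed to a single compound concentration for 48 hours.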 Calls of active or inactive are those of the source.

Experiments:
Test in all cases: NCI-60 one-dose screen, 48 h (100 = growth as untreated, 0 = no growth, -100 = all killed)
Details in all cases: 10 µM unless noted
NCI-H23 lung = tested on: NCI-H23 lung
NCI-H226 lung = tested on: NCI-H226 lung
NCI-H322M lung = tested on: NCI-H322M lung
HOP-62 NSCLC = tested on: HOP-62 NSCLC
NCI-H460 lung = tested on: NCI-H460 lung
HOP-92 NSCLC = tested on: HOP-92 NSCLC
NCI-H522 lung = tested on: NCI-H522 lung
A549/ATCC NSCLC = tested on: A549/ATCC NSCLC
786-0 renal = tested on: 786-0 renal
COLO 205 colon = tested on: COLO 205 colon
DU-145 prostate = tested on: DU-145 prostate
K-562 leukemia = tested on: K-562 leukemia
MALME-3M melanoma = tested on: MALME-3M melanoma
MDA-MB-231 breast = tested on: MDA-MB-231 breast
RXF 393 renal = tested on: RXF 393 renal
SF-268 CNS = tested on: SF-268 CNS
SF-295 CNS = tested on: SF-295 CNS
SF-539 CNS = tested on: SF-539 CNS
UACC-257 melanoma = tested on: UACC-257 melanoma
M14 melanoma = tested on: M14 melanoma

Measured: growth

Cc1nnc(-n2c(O)cc(=O)n(-c3ccccc3)c2=S)nc1/C=C/c1ccc(N(C)C)cc1
inactive: NCI-H23 lung 60.9% | NCI-H226 lung 61.2% | NCI-H322M lung 50.5% | HOP-62 NSCLC 39.2% | NCI-H460 lung 62.4% | HOP-92 NSCLC 43.7% | NCI-H522 lung 19.2% | A549/ATCC NSCLC 51.2% | 786-0 renal 49.5% | COLO 205 colon 39.7% | DU-145 prostate 73.7% | K-562 leukemia 30.1% | MALME-3M melanoma 63.3% | MDA-MB-231 breast 45.6% | RXF 393 renal 83.3% | SF-268 CNS 78.4% | SF-295 CNS 62% | SF-539 CNS 66% | UACC-257 melanoma 35.3% | M14 melanoma 49.8%

COC(=O)/C=C1/SC(=Nc2ccc(C)cc2)N(CCc2c[nH]c3ccc(O)cc23)C1=O
inactive: NCI-H23 lung 72.7% | NCI-H226 lung 83.1% | NCI-H322M lung 97.7% | HOP-62 NSCLC 55.6% | NCI-H460 lung 52.2% | HOP-92 NSCLC 53.7% | NCI-H522 lung 42.5% | A549/ATCC NSCLC 84% | 786-0 renal 57.2% | COLO 205 colon 108% | DU-145 prostate 26.9% | K-562 leukemia 11.8% | MALME-3M melanoma 77.4% | MDA-MB-231 breast 59.3% | RXF 393 renal 47.7% | SF-268 CNS 56.3% | SF-295 CNS 76.8% | SF-539 CNS 42.9% | UACC-257 melanoma 50.2% | M14 melanoma 34.1%

O=S(=O)(Nc1cc(Br)c(O)c2ccccc12)c1ccc(F)cc1
inactive: NCI-H23 lung 53.1% | NCI-H226 lung 97.5% | NCI-H322M lung 94.9% | HOP-62 NSCLC 103% | NCI-H460 lung 103% | HOP-92 NSCLC 47.1% | NCI-H522 lung 77.3% | A549/ATCC NSCLC 102% | 786-0 renal 111% | COLO 205 colon 93.2% | DU-145 prostate 81.2% | K-562 leukemia 28.7% | MALME-3M melanoma 62.2% | MDA-MB-231 breast 10.7% | RXF 393 renal 102% | SF-268 CNS 79.4% | SF-295 CNS 95% | SF-539 CNS 85.1% | UACC-257 melanoma 63.4% | M14 melanoma 96.7%

O=C(CSc1nc2ccc([N+](=O)[O-])cc2[nH]1)Nc1cccc(C(F)(F)F)c1
inactive: NCI-H226 lung 10.8% | NCI-H322M lung 50.1% | HOP-62 NSCLC 27.6% | NCI-H460 lung 14.4% | A549/ATCC NSCLC 23.2% | 786-0 renal 23.9% | COLO 205 colon 16.8% | DU-145 prostate 30.6% | K-562 leukemia 13.6% | MDA-MB-231 breast 38.5% | RXF 393 renal 44.7% | SF-268 CNS 24.3% | SF-295 CNS 33% | SF-539 CNS 36.5% | UACC-257 melanoma 14.3% | M14 melanoma 27.6%
active: NCI-H23 lung 1.74% | HOP-92 NSCLC -28.9% | NCI-H522 lung 3.44% | MALME-3M melanoma -0.63%

COc1ccc(Cc2cc(-c3ccccc3)nn(Cc3ccccc3)c2=O)cc1OC
inactive: NCI-H23 lung 39.4% | NCI-H226 lung 52% | NCI-H322M lung 82.4% | HOP-62 NSCLC 69.1% | NCI-H460 lung 33.9% | HOP-92 NSCLC 28% | NCI-H522 lung 37% | A549/ATCC NSCLC 20% | 786-0 renal 35.8% | DU-145 prostate 73.8% | K-562 leukemia 22.2% | MALME-3M melanoma 23.4% | MDA-MB-231 breast 43.6% | RXF 393 renal 42.4% | SF-268 CNS 57% | SF-295 CNS 28.8% | SF-539 CNS 63.4% | UACC-257 melanoma 34.4% | M14 melanoma 38%
active: COLO 205 colon 9.24%

C[C@]12C=CC(=O)C=C1CCC1C2[C@@H](O)C[C@@]2(C)C1CC[C@]2(O)C(=O)COC(=O)CCC(=O)O (stereo not given in full)
inactive: NCI-H23 lung 106% | NCI-H226 lung 84.6% | NCI-H322M lung 106% | HOP-62 NSCLC 121% | NCI-H460 lung 103% | HOP-92 NSCLC 87.1% | NCI-H522 lung 103% | A549/ATCC NSCLC 71.3% | 786-0 renal 102% | COLO 205 colon 124% | DU-145 prostate 107% | K-562 leukemia 104% | MALME-3M melanoma 94.8% | MDA-MB-231 breast 94.7% | RXF 393 renal 126% | SF-268 CNS 105% | SF-295 CNS 116% | SF-539 CNS 96.8% | UACC-257 melanoma 99.3% | M14 melanoma 106%

COc1cc(-c2csc(NC(=O)c3cc(-n4cnc(C)c4)cc(C(F)(F)F)c3)n2)cc(OC)c1OC
active: HOP-92 NSCLC 6.13%
inactive: NCI-H23 lung 61.2% | NCI-H226 lung 58% | NCI-H322M lung 67% | HOP-62 NSCLC 72.4% | NCI-H460 lung 33.8% | NCI-H522 lung 38.5% | A549/ATCC NSCLC 60.2% | 786-0 renal 60.2% | COLO 205 colon 84.9% | DU-145 prostate 56.4% | K-562 leukemia 26.8% | MALME-3M melanoma 67.7% | MDA-MB-231 breast 61.3% | RXF 393 renal 66.7% | SF-268 CNS 68.6% | SF-295 CNS 57.9% | SF-539 CNS 90.9% | UACC-257 melanoma 81.9% | M14 melanoma 66.7%

Cc1cccc(Cl)c1NC(=O)c1ccc2nc(NC(=O)NCCN(C)C)sc2c1
inactive: NCI-H23 lung 103% | NCI-H226 lung 100% | NCI-H322M lung 101% | HOP-62 NSCLC 60.3% | NCI-H460 lung 107% | HOP-92 NSCLC 64.1% | NCI-H522 lung 77.5% | A549/ATCC NSCLC 102% | 786-0 renal 87.7% | COLO 205 colon 45.1% | DU-145 prostate 104% | K-562 leukemia 14.7% | MALME-3M melanoma 70.7% | MDA-MB-231 breast 92.6% | RXF 393 renal 47.5% | SF-268 CNS 93.6% | SF-295 CNS 86.7% | SF-539 CNS 79.8% | UACC-257 melanoma 86.1% | M14 melanoma 90.5%

CCOC(=O)C(=Cc1cccc(Cl)c1)C(=O)OCC
inactive: NCI-H23 lung 57.2% | NCI-H322M lung 84.2% | HOP-62 NSCLC 85.2% | NCI-H460 lung 74.4% | HOP-92 NSCLC 13.2% | A549/ATCC NSCLC 46.9% | DU-145 prostate 28% | SF-268 CNS 26.4% | SF-295 CNS 77.2% | UACC-257 melanoma 26.1% | M14 melanoma 11.9%
active: NCI-H226 lung -65.4% | NCI-H522 lung -42.9% | 786-0 renal 7.82% | COLO 205 colon -2.83% | K-562 leukemia -11.1% | MALME-3M melanoma -27.5% | MDA-MB-231 breast 1.37% | RXF 393 renal -27.8% | SF-539 CNS 9.28%

COc1ccc(C(=O)Nc2ncc(Cc3cccc(Cl)c3)s2)cc1OC
inactive: NCI-H23 lung 46.8% | NCI-H226 lung 42.2% | NCI-H322M lung 39.6% | NCI-H460 lung 13.7% | HOP-92 NSCLC 54.6% | A549/ATCC NSCLC 34% | 786-0 renal 26.9% | DU-145 prostate 30.5% | K-562 leukemia 11.6% | MALME-3M melanoma 47.6% | MDA-MB-231 breast 39.1% | SF-268 CNS 50.8% | UACC-257 melanoma 23.1%
active: HOP-62 NSCLC 4.67% | NCI-H522 lung -11% | COLO 205 colon 1.48% | RXF 393 renal -7.25% | SF-295 CNS 6.3% | SF-539 CNS -12.3% | M14 melanoma 8.45%

Cc1nc2sc(C(=O)Nc3cccc(Cl)c3C)c(N)c2cc1C(=O)c1ccccc1
active: NCI-H226 lung 5.27% | NCI-H460 lung 7.35% | NCI-H522 lung 5.64% | COLO 205 colon -36% | RXF 393 renal 3.56% | SF-295 CNS 1.83% | SF-539 CNS -7.44% | M14 melanoma 6.11%
inactive: NCI-H23 lung 34.4% | NCI-H322M lung 49.8% | HOP-62 NSCLC 21.2% | HOP-92 NSCLC 41.6% | A549/ATCC NSCLC 19.9% | 786-0 renal 32.8% | DU-145 prostate 11% | K-562 leukemia 13.5% | MALME-3M melanoma 25% | MDA-MB-231 breast 39% | SF-268 CNS 29.2% | UACC-257 melanoma 63.3%

O=C(OCc1ccc2cccc(O)c2n1)N1CCN(C(=O)c2cc3cc(F)ccc3[nH]2)CC1
inactive: NCI-H226 lung 56.9% | NCI-H322M lung 60% | SF-295 CNS 54.7%
active: NCI-H23 lung -22.8% | HOP-62 NSCLC -29.7% | NCI-H460 lung -47.6% | HOP-92 NSCLC -75.9% | NCI-H522 lung -63.2% | A549/ATCC NSCLC -56.2% | 786-0 renal -87.1% | COLO 205 colon -77.4% | DU-145 prostate -83.9% | K-562 leukemia 1.96% | MALME-3M melanoma -93.2% | MDA-MB-231 breast -81.6% | RXF 393 renal -93.1% | SF-268 CNS -73.4% | SF-539 CNS -98.3% | UACC-257 melanoma -41.4% | M14 melanoma -77.7%

CCN(C(=O)N1CCN(c2cc3c(cc2F)c(=O)c(C(=O)O)cn3C2CC2)CC1)c1nc(-c2ccc(Cl)cc2)cs1
inactive: NCI-H226 lung 11.9% | NCI-H322M lung 11% | HOP-62 NSCLC 14.2% | A549/ATCC NSCLC 12.9% | 786-0 renal 12.7% | DU-145 prostate 23.5% | K-562 leukemia 12.7% | RXF 393 renal 18.2% | SF-268 CNS 21.8% | SF-539 CNS 11.8% | UACC-257 melanoma 12.9% | M14 melanoma 23%
active: NCI-H23 lung 3.93% | NCI-H460 lung 8.51% | HOP-92 NSCLC -19.2% | NCI-H522 lung 1.67% | COLO 205 colon 0.749% | MALME-3M melanoma 6.66% | MDA-MB-231 breast -21.5% | SF-295 CNS -0.18%

Cc1ccc(-c2nn(-c3ccccc3)cc2C=C2C(=O)ON=C2C(C)C)cc1
inactive: NCI-H23 lung 89.2% | NCI-H226 lung 95.3% | NCI-H322M lung 91.2% | HOP-62 NSCLC 88.6% | NCI-H460 lung 80% | HOP-92 NSCLC 86% | NCI-H522 lung 74% | A549/ATCC NSCLC 86.8% | 786-0 renal 78.7% | COLO 205 colon 114% | DU-145 prostate 88.1% | K-562 leukemia 34.2% | MALME-3M melanoma 85.2% | MDA-MB-231 breast 97.3% | RXF 393 renal 89.9% | SF-268 CNS 94.8% | SF-295 CNS 96.8% | SF-539 CNS 83.6% | UACC-257 melanoma 96.4% | M14 melanoma 65.8%
